Reference: PubChem BioAssay
Calls of active or inactive are those of the source.

What was measured:
[1] = optical density shifts of acrAB sulA E. coli – strain DRC41, OD650, 48 h, E. coli filamentation inducer project, primary screen (AID 1152); details: higher = more signal, called active from +8 up or from −8 down;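 note: E. coli MC1000 strain DRC41 lacking acrAB efflux pump and sulA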
[2] = probe aLefty1 binding on compound microarray – biochemical, small-molecule microarray, 635/667 nm fluorescence, primary screen (AID 1153); details: higher = more signal;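 note: score merges spot fluorescence with signal-to-noise ratio from the scanned slide images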
[3] = plasmodial surface anion channel blockers, osmotic lysis – cell-based, P. falciparum Indochina, OD700, 1 h, primary screen (AID 1154); details: P. falciparum Indochina infected RBC osmotic lysis, higher = more signal, called active from +8 up or from −8 down
[4] = plasmodial surface anion channel blockers, osmotic lysis – cell-based, P. falciparum Indochina, OD700, 2 h, primary screen (AID 1155);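 note: lysis reports solute entry through the parasite surface anion channel PSAC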; details: P. falciparum Indochina infected erythrocytes, higher = more signal, called active from +8 up or from −8 down
[5] = changes in parasitized red cell lysis, either direction – P. falciparum Indochina, OD700, 3 h, PSAC antagonist project, primary screen (AID 1156); details: P. falciparum-infected erythrocytes, osmotic lysis, higher = more signal, called active from +8 up or from −8 down
[6] = plasmodial surface anion channel blockers, osmotic lysis – cell-based, P. falciparum Indochina, OD700, 18 h, primary screen (AID 1157); details: P. falciparum Indochina infected erythrocytes, osmotic lysis OD700, 18 h; higher = more signal, called active from +8 up or from −8 down
[7] = S6 kinase pathway phospho-S6 level changes – cell-based, A549, cytoblot, luminescence, serum-stimulated, primary screen (AID 1158); details: 5 h, higher = more signal;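 note: serum-stimulated A549 lung adenocarcinoma cells; signal is phosphorylated S6 detected by cytoblot immunostaining with HRP secondary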
[8] = biological target: NADPH oxidase 2 (Homo sapiens) (UniProt P04839); test: compounds shifting NOX2 Amplex Red fluorescence – cell-based, HEK293-NOX2, PMA-stimulated, NOX inhibitor project, primary screen (AID 1159); details: 45 min, higher = more signal, called active from +8 up or from −8 down; note: test concentration not given here
[9] = biological target: NADPH oxidase 4 (Homo sapiens) (UniProt Q9NPH5); test: compounds shifting NOX4 Amplex Red fluorescence – cell-based, HEK293-NOX4, tetracycline-induced, NOX inhibitor project, primary screen (AID 1160); details: HEK293-NOX4, Amplex Red H2O2 fluorescence, 45 min; higher = more signal, called active from +8 up or from −8 down
[10] = biological target: NADPH oxidase 5 (Homo sapiens) (UniProt Q96PH1); test: compounds shifting NOX5 Amplex Red fluorescence – cell-based, HEK293-NOX5, NOX inhibitor project, primary screen (AID 1161); details: HEK293-NOX5, ionomycin, 45 min, higher = more signal
[11] = compound effects on lung adenocarcinoma cell viability – A549, calcein-AM fluorescence, 48 h, basal, profiling panel (AID 1162); details: higher = more signal; note: test concentration not given here
[12] = compound effects on differentiated 3T3-L1 adipocyte viability – cell-based, 3T3-L1 adipocytes, calcein-AM fluorescence, 48 h, basal, profiling panel (AID 1163); details: 3T3-L1 adipocytes viability, higher = more signal; note: test concentration not given here
[13] = compound effects on hepatocellular carcinoma cell viability – HepG2, calcein-AM fluorescence, 48 h, basal, profiling panel (AID 1164); details: higher = more signal; note: test concentration not given here
[14] = compound effects on multiple myeloma cell viability – MM1S, calcein-AM fluorescence, 48 h, basal, profiling panel (AID 1165); details: higher = more signal;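 note: viability of MM1S multiple myeloma cells under basal unstimulated conditions; test concentration not given here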
[15] = calcein-AM signal in unstimulated myeloma cells – cell-based, calcein-AM fluorescence, 48 h, PK04 Diversity Set, profiling panel (AID 1166); details: RPMI8226 myeloma viability, higher = more signal;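 note: cells grown under basal conditions without added stimulus; test concentration not given here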
[16] = JC-1 mitochondrial signal, unstimulated HepG2 cells – cell-based, JC-1 fluorescence, 24 h, 100 nL compound, profiling panel (AID 1167); details: HepG2 mitochondrial potential, higher = more signal; note: test concentration not given here
[17] = JC-1 mitochondrial signal, unstimulated adipocytes – cell-based, JC-1 fluorescence, 3T3-L1 adipocytes, 24 h, 100 nL compound, profiling panel (AID 1168); details: JC-1 mitochondrial fluorescence, higher = more signal, called active from +8 up or from −8 down; note: test concentration not given here
[18] = JC-1 mitochondrial signal, unstimulated myeloma cells – cell-based, JC-1 fluorescence, RPMI8226, 24 h, 100 nL compound, profiling panel (AID 1169); details: JC-1 mitochondrial potential fluorescence, higher = more signal; note: test concentration not given here
[19] = JC-1 mitochondrial signal, unstimulated MM1S myeloma – cell-based, JC-1 fluorescence, 24 h, 100 nL compound, profiling panel (AID 1170); details: MM1S mitochondrial potential, higher = more signal; note: test concentration not given here
[20] = resazurin metabolic signal in A549 cells – cell-based, resazurin fluorescence, 24 h, PK04 Diversity Set, profiling panel (AID 1171); details: A549 viability, higher = more signal, called active from +8 up or from −8 down; note: test concentration not given here

NADPH oxidase 2 (Homo sapiens), sequence (P04839 whole entry, looked up): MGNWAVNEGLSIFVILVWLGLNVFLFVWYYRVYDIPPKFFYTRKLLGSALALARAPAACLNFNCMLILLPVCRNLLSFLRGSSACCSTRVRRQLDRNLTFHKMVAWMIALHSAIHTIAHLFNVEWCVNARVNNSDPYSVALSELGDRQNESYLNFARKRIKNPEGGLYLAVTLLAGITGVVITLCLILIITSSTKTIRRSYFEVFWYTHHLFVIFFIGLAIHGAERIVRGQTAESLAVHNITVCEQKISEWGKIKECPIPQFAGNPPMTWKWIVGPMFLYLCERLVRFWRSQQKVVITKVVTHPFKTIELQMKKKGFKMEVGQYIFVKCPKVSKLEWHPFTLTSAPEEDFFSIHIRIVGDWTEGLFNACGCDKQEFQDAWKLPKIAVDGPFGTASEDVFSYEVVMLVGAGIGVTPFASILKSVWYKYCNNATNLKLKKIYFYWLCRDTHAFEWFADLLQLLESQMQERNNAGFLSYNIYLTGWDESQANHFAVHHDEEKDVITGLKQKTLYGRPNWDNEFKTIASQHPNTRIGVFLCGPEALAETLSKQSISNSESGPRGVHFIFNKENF
NADPH oxidase 5 (Homo sapiens), sequence (Q96PH1 whole entry, looked up): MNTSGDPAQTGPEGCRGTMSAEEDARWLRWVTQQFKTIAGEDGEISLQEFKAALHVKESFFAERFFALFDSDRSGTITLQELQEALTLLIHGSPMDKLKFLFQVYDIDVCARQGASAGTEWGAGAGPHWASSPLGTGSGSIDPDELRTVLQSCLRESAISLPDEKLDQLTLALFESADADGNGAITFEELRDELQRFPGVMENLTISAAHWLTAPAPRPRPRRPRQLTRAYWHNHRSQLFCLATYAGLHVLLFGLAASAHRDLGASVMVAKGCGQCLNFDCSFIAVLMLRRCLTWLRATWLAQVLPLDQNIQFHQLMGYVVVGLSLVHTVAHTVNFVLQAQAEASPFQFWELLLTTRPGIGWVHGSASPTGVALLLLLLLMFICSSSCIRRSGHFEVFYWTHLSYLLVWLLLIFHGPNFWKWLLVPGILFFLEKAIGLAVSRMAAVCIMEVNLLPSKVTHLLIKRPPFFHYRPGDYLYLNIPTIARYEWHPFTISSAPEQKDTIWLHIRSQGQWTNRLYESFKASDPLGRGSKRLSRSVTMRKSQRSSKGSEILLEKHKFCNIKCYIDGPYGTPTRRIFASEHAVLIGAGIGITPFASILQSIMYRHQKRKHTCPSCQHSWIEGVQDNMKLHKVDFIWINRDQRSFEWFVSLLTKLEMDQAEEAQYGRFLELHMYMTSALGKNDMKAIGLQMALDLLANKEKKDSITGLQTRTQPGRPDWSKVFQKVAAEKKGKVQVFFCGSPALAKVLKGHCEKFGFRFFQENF
NADPH oxidase 4 (Homo sapiens), sequence (Q9NPH5 whole entry, looked up): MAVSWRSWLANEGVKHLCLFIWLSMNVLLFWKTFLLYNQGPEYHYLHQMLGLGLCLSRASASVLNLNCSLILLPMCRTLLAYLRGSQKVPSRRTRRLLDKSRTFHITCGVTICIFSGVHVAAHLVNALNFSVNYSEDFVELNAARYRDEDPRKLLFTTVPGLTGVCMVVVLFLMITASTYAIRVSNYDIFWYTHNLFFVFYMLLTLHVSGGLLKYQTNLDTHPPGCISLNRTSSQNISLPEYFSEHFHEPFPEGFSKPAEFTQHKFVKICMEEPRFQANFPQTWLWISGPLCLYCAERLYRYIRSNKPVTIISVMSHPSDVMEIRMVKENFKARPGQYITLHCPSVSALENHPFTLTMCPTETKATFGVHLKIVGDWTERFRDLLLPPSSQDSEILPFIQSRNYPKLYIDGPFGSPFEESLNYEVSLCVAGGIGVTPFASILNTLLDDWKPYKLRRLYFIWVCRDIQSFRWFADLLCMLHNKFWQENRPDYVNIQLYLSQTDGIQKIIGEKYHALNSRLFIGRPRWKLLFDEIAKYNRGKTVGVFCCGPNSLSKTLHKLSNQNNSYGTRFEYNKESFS

SMILES | z-score [1] | composite z-score [2] | z-score [3] | z-score [4] | z-score [5] | z-score [6] | z-score [7] | z-score [8] | z-score [9] | z-score [10] | z-score [11] | z-score [12] | z-score [13] | z-score [14] | z-score [15] | z-score [16] | z-score [17] | z-score [18] | z-score [19] | z-score [20]
COc1ccc(C(O)C2C=CC3C(=O)N(c4ccccc4)C(=O)C3N2Nc2ccc([N+](=O)[O-])cc2)cc1OCc1ccccc1 (stereo not given) | -1.64 (inactive) | 1.55 | 14.2 (active) | 2.71 (inactive) | 0.107 (inactive) | 0.926 (inactive) | -0.881 | 0.151 (inactive) | -0.18 (inactive) | -1.29 | -0.805 | -0.64 | -1.09 | 0.324 | -0.378 | -0.608 | -1.46 (inactive) | -0.215 | -0.693 | 0.317 (inactive)
CCCCCN1CC=CC23O[C@@H]4C=CCOC(=O)[C@@H]4[C@H]2C(=O)N(CCCO)[C@@H]3C1=O (stereo not given in full) | 3.22 (inactive) | -0.149 | -0.322 (inactive) | -0.397 (inactive) | 0.993 (inactive) | -0.501 (inactive) | 0.724 | -0.169 (inactive) | -0.724 (inactive) | -1.14 | -0.279 | 2.21 | -0.721 | 0.364 | -0.0478 | -1.29 | -0.883 (inactive) | -0.022 | 0.208 | -0.15 (inactive)
COCCOC(=O)N1C(=O)[C@@]2(c3cc(C#CCNC(N)=O)ccc31)[C@H](c1ccc(O)cc1)N1[C@H](c3ccccc3)[C@H](c3ccccc3)OC(=O)[C@H]1[C@@H]2C(=O)Nc1nc2ccccc2s1 | 3.62 (inactive) | 0.144 | 1.13 (inactive) | -0.361 (inactive) | 0.284 (inactive) | -0.0972 (inactive) | 2.46 | 0.806 (inactive) | 0.969 (inactive) | 1.33 | 1.7 | 0.663 | 0.461 | 0.553 | -0.397 | -2.95 | 1.56 (inactive) | -1.03 | 0.189 | 1.69 (inactive)
O=C1c2ccccc2[C@@]2(Cc3ccccc3N(Cc3ccccc3)C2=O)[C@H](c2ccc(CO)cc2)N1C1CCCCC1 | 0.414 (inactive) | 0.0437 | -0.101 (inactive) | 0.546 (inactive) | 0.105 (inactive) | 0.327 (inactive) | 0.126 | 0.162 (inactive) | -0.143 (inactive) | -0.548 | -0.774 | -0.752 | -0.466 | -0.144 | -0.977 | -0.689 | 0.604 (inactive) | -0.582 | -1.32 | -0.022 (inactive)
CCOC(=O)C1=CCC(c2ccc([N+](=O)[O-])cc2)N(S(=O)(=O)c2ccc(C)cc2)C1 (stereo not given) | -0.65 (inactive) | 0.0839 | 5.2 (inactive) | 1.91 (inactive) | -0.364 (inactive) | 0.781 (inactive) | -0.864 | 1.07 (inactive) | 0.135 (inactive) | 0.739 | -0.561 | -1.29 | 0.0862 | -0.0901 | -1.17 | 2.63 | -0.769 (inactive) | 0.877 | -2.12 | 0.395 (inactive)
COc1cccc(C(=O)O[C@H]2CC[C@]3(C)C4=C(CCC3C2(C)C)[C@]2(C)CC[C@H]([C@H](C)CCCC(C)C)[C@@]2(C)CC4)c1 (stereo not given in full) | 3.47 (inactive) | 0.0752 | -0.264 (inactive) | -0.611 (inactive) | -0.306 (inactive) | -1.63 (inactive) | 0.801 | -0.606 (inactive) | 0.0302 (inactive) | 0.689 | 0.583 | 0.146 | 0.689 | -0.56 | 0.241 | 1.28 | 0.387 (inactive) | -0.0502 | -1.49 | 0.479 (inactive)
COc1ccc([Si](C)(C)[C@H]2[C@H](CCn3cc([C@H](O)c4ccccc4)nn3)O[C@@]3(C(=O)N(Cc4cccc(N5CCC5=O)c4)c4ccccc43)[C@@H]2C)cc1 | 2.02 (inactive) | 0.167 | 9.44 (active) | 0.475 (inactive) | -0.272 (inactive) | -0.87 (inactive) | 1.77 | 0.0292 (inactive) | 1.09 (inactive) | 2.04 | 0.692 | 1.3 | 1.57 | 0.739 | -1.32 | 0.906 | -0.336 (inactive) | -1.15 | -0.948 | -0.323 (inactive)
O=C1C2C=CC(C(O)c3ccc(-c4ccccc4)s3)N(n3cnnc3)C2C(=O)N1Cc1ccccc1 (stereo not given) | -0.613 (inactive) | 0.284 | 2.44 (inactive) | 1.41 (inactive) | 0.605 (inactive) | 0.832 (inactive) | 0.0424 | -0.547 (inactive) | -0.149 (inactive) | -0.918 | -0.787 | -0.293 | -0.638 | -0.593 | -1.87 | -0.666 | -0.878 (inactive) | -0.128 | 0.871 | -1 (inactive)
CCC(CC)C(O)C1C=CC2C(=O)N(c3ccccc3)C(=O)C2N1Nc1ccc(C#N)cc1 (stereo not given) | -0.35 (inactive) | 0.675 | 15.4 (active) | 2.91 (inactive) | 3.47 (inactive) | 1.51 (inactive) | -1.11 | -1.49 (inactive) | -3.45 (inactive) | -3.2 | 0.313 | -0.534 | -0.136 | 0.436 | -0.452 | -1.03 | -1.29 (inactive) | -0.659 | -0.0284 | 0.158 (inactive)
